Screens: PubChem, several laboratories
Mcl1-Noxa inh = Mcl-1/Noxa binding inhibitors, primary screen, biochemical, TR-FRET, 1536-well. 220,000 compounds, 1.5% hits. TR-FRET Mcl-1/Noxa peptide binding, 2 h. Induced myeloid leukemia cell differentiation protein Mcl-1 (Homo sapiens), Q07820. inhibition, % at 21.7 µM;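 active means compounds that cut the protein-peptide binding signal by more than 50% relative to plate controls in a single-dose test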;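 further: His-tagged Mcl-1 with rhodamine Noxa BH3 peptide and terbium anti-His antibody; 0% = Mcl-1 plus Noxa peptide wells and 100% = peptide-only wells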
Mcl-1 Bim block = inhibitors of Bim peptide binding to Mcl-1, primary screen, biochemical, bead-based flow cytometry, multiplex. Induced myeloid leukemia cell differentiation protein Mcl-1 (Homo sapiens), Q07820. Bim peptide-Mcl-1 binding. inhibition, % at 10 µM. 190,000 compounds, 0.1% hits. AID 1009, 2008; in the data active means inhibition above about 40%;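 further: 0% = no compound tracer wells and 100% = peptide blocker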
NOD2 RIPK2 PPI = NOD2-RIPK2 binding disruptors in cells, primary screen, fluorescence, CHO cells, BLA complementation. CCF4 ratio. inhibition, % at 4.98 µM. 360,000 compounds, 0.38% hits; in the data active means inhibition above about 21%;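 further: 0% = vehicle only and 100% = reference blocker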
Mcl1 Bid PPI = Mcl-1/Bid binding inhibitors, primary screen, biochemical, TR-FRET, 1536-well; Induced myeloid leukemia cell differentiation protein Mcl-1 (Homo sapiens), Q07820; inhibition, % at 21.7 µM; 220,000 compounds, 0.97% hits; AID 1021, 2008; TR-FRET Mcl-1/Bid-Dy647 peptide binding;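 active means compounds that cut the binding signal by more than half at the single screening dose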;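 further: His-tagged Mcl-1 with europium anti-His antibody binding Bid BH3 peptide; 0% = Mcl-1 plus peptide wells and 100% = peptide-only wells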
TLR4-MyD88 BLA = inhibitors of TLR4-MyD88 association in cells, primary screen, cell-based, HeLa CL3-4, BLA complementation, FRET ratio | HeLa CL3-4 TLR4/MyD88 BLA complementation | 200,000 compounds, 0.18% hits | Toll-like receptor 4 (Homo sapiens) + Myeloid differentiation primary response protein … | inhibition, % at 8.4 µM; in the data active means inhibition above about 25%;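 further: 0% = vehicle and 100% = reference inhibitor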
TLR9-MyD88 inh = inhibitors of TLR9-MyD88 association in cells, primary screen, cell-based, CHO, BLA complementation, fluorescence; Toll-like receptor 9 (Homo sapiens) + Myeloid differentiation primary response protein …; CCF4 FRET ratio; inhibition, % at 4.98 µM; 340,000 compounds, 0.21% hits;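 active means inhibition above the mean over all tested compounds plus 3 SD, cut at about 21% in these data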;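 further: 0% = DMSO only wells and 100% = clavulanate BLA inhibitor control wells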
TLR4-MyD88 conf = TLR4-MyD88 association inhibitors, retest, confirmation, cell-based, HeLa CL3-4, BLA complementation, FRET ratio; CCF4 FRET ratio; inhibition, % at 8.4 µM; 350 compounds, 50% hits; shares compounds with TLR4-MyD88 BLA;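 active means mean inhibition across three repeat runs above about 25% carried over from the earlier screen, limit read from the data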;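 further: plate controls were DMSO only for no effect and clavulanic acid blocking BLA at full dose for full effect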
BLA inhibitor ct = counter-screen for TLR4-MyD88 inhibitors: beta-lactamase reporter inhibitors; shares compounds with TLR4-MyD88 BLA; HeLa BLA reporter, CCF4 FRET ratio; inhibition, % at 8.4 µM; 350 compounds, 63% hits; AID 1237;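 active means mean inhibition over three repeats above about 26% taken from the earlier screen, limit read from the data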;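 further: HeLa cells stably expressing beta-lactamase reporter as counterscreen for TLR4-MyD88 inhibitors; 0% = DMSO and 100% = clavulanic acid full inhibition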
The depositor's hits bear a star; / = no result given; ! = not active in a repeat. An excerpt weighted towards active compounds, which were near 1.8% of everything screened.

SMILES	Mcl1-Noxa inh	Mcl-1 Bim block	NOD2 RIPK2 PPI	Mcl1 Bid PPI	TLR4-MyD88 BLA	TLR9-MyD88 inh	others
Cc1ccc(OCCNC(=O)c2ccccc2F)cc1	/	/	-3	/	/	-7
CCCCn1c(Cn2nc(C(=O)O)c3ccccc3c2=O)nc2cc(S(N)(=O)=O)ccc21	/	/	-10	/	/	1
CSc1nc2ccc3nc(NC(=O)c4ccc(Cl)s4)sc3c2s1	52*	1	0	66*	11	2
Cc1ccc(-c2cc(C(=O)Nc3ccccc3C)c3ccccc3n2)o1	66*	-2	-2	12	28*	2	TLR4-MyD88 conf=4;BLA inhibitor ct=10
COc1cccc(NC(=O)c2cc(-c3ccc(C)o3)nc3ccccc23)c1	/	/	0	/	/	3
O=C(Nc1ccn(CCCNCCCN2CCCC2=O)c(=O)n1)OCc1ccccc1	/	/	5	/	/	-9
COCCNc1nc(SCC(=O)N2CCN(c3ccccc3OC)CC2)nc2ccccc12	-11	-5	-3	-62	25*	1	TLR4-MyD88 conf=-7;BLA inhibitor ct=-3
COc1ccc(/C=C2/C(=O)N(c3nc4ccccc4s3)N=C2CSc2ccc(Cl)cc2)cc1	91*	1	-11	51*	-8	1
N#C/C(=C1/C(=O)Nc2ccc(Br)cc21)c1ccccn1	15	5	1	-15	-7	-5
COC(=O)c1ccc(-c2nc3cc(Cl)c(N)cc3s2)cc1	0	0	9	91*	38*	11	TLR4-MyD88 conf=44*;BLA inhibitor ct=59*
COc1ccc(C2C=C(c3ccccc3)Nc3nc(CCCO)nn32)cc1 (stereo not drawn)	5	-4	/	-21	26*	/	TLR4-MyD88 conf=26*;BLA inhibitor ct=38*
Cc1cccc(C)c1C(=O)N[C@@H](Cc1ccccc1)C(=O)O	-3	-2	-4	3	-3	1
C#CCOCCOCCOCCNc1nc(N2CCOCC2)nc(N2CCN(C(=O)[C@H](Cc3cc4ccccc4[nH]3)n3cc([C@@H](N)CC(C)C)nn3)CC2)n1	18	0	0	9	-17	-13
CC1=NOC(=O)/C1=C\c1ccc(-c2ccccc2Br)o1	48	0	0	-5	26*	9	TLR4-MyD88 conf=21;BLA inhibitor ct=-18
O=C(CCCn1c(=O)[nH]c2ccsc2c1=O)N1CCN(Cc2ccc3c(c2)OCO3)CC1	19	1	1	-6	26*	-3	TLR4-MyD88 conf=-1;BLA inhibitor ct=7
O=C(Nc1ccc(C2=NCCN2)cc1)c1ccc(Cl)c(C(=O)Nc2ccc(C3=NCCN3)cc2)c1	57*	/	/	0	/	/
O=C(CSc1nc2scc(-c3ccco3)c2c(=O)n1-c1ccccc1)N1CCOCC1	30	0	2	-5	30*	-6	TLR4-MyD88 conf=2;BLA inhibitor ct=9
CCN(CC)c1ccc2cc(-c3nc4ccccc4[nH]3)c(=O)oc2c1	26	3	45*	96*	40*	37*	TLR4-MyD88 conf=64*;BLA inhibitor ct=78*
Cc1ccc(S(=O)(=O)N2CCN(C(=O)CNC(=O)c3ccc(Br)o3)CC2)cc1	/	/	-16	/	/	8
CC(C)N1CCc2c(sc(NC(=O)c3cc4cc([N+](=O)[O-])ccc4s3)c2C(N)=O)C1	76*	1	-6	35	-2	3
CN1CCN(Cn2cc(/C=C/C(=O)c3ccccc3)c3ccccc32)CC1	-3	-1	33*	-7	28*	23*	TLR4-MyD88 conf=16;BLA inhibitor ct=34*
O=S1(=O)C=C(Sc2nc3ccccc3s2)c2ccccc21	-13	-3	/	-8	26*	/	TLR4-MyD88 conf=13;BLA inhibitor ct=-19
Cc1sc2nc(CN3CCC(C)CC3)nc(Cl)c2c1C	10	-5	/	8	28*	/	TLR4-MyD88 conf=32*;BLA inhibitor ct=11
O=C(/C=C/c1ccc(N2CCC(c3ccccc3)=N2)cc1)c1ccccc1	13	/	/	-14	38*	/	TLR4-MyD88 conf=19;BLA inhibitor ct=12
COc1cccc2c1c(NC(=O)Nc1ccc(F)cc1F)nn2C	5	/	3	67*	/	8
SMILES	Mcl1-Noxa inh	Mcl-1 Bim block	NOD2 RIPK2 PPI	Mcl1 Bid PPI	TLR4-MyD88 BLA	TLR9-MyD88 inh	others
Cc1ccc2[nH]c(O)c(N=Nc3ccccc3[N+](=O)[O-])c2c1	/	/	6	/	/	-5
CC(C)(C)c1cc(NC(=O)c2cccnc2)no1	-6	-5	-10	3	27*	0	TLR4-MyD88 conf=7;BLA inhibitor ct=0
Cc1ccnc(NC(=O)C2CC(=O)N(c3ccc4c(c3)OCCO4)C2)c1 (stereo not drawn)	/	/	-15	/	/	-4
COc1cccc(/C=N/n2c(CO)nc3ccccc32)c1OC	6	-1	5	-33	-2	-2
CCCc1cc(C(=O)Nc2ccc(CC)cc2)no1	/	/	-3	/	/	-2
CCOC(=O)CCCNC(=O)CCNC(=O)c1ccc(OCC)cc1	66*	-1	3	-12	-11	7
O=c1c(N=Nc2ccc(O)cc2)c(-c2ccccc2)[nH]n1-c1ccc([N+](=O)[O-])cc1	71*	0	-5	60*	1	-4
CCOc1ccc(NC(=O)CC2C(=O)N(c3ccccc3)C(=S)N2Cc2ccccn2)cc1 (stereo not drawn)	8	-1	-1	-12	-14	-8
O=C(CSc1nnc(CNC(=O)c2c(F)cccc2Cl)o1)c1ccccc1	5	-4	5	-3	27*	3	TLR4-MyD88 conf=0;BLA inhibitor ct=7
CCNC(=O)CC1C(=O)N(c2cccc(OC)c2)C(=O)N1CCOC (stereo not drawn)	0	-11	2	13	25*	-10	TLR4-MyD88 conf=0;BLA inhibitor ct=1
Cc1nnc(N(C)C(=O)c2ccc3c(c2)OCO3)s1	-18	5	-3	-46	-10	7
CN(C(=O)COC(=O)c1cc2ccccc2cc1O)c1c(N)n(Cc2ccccc2)c(=O)[nH]c1=O	/	/	2	/	/	8
COC(=O)CCCC1=CC2=CC(=O)C(C)(OC(=O)c3cccs3)C(=O)C2=CN1C1CCCC1 (stereo not drawn)	0	/	7	-97	/	-1
COC(=O)Cn1c2ccc(OC)cc2c2nc(C)sc21	7	/	6	-14	/	-4
Cc1cc(C)n2nc(C(=O)OCC(=O)N3C(C)CCCC3C)nc2n1 (stereo not drawn)	/	/	-6	/	/	3
O=C(CSc1nnnn1-c1ccccc1)NC(=O)NCc1ccco1	36	1	-8	-15	8	-7
Cc1ccc(S(=O)(=O)Nc2c(C)[nH]c(=O)[nH]c2=O)cc1C	5	-4	-5	-24	3	2
